Screening results: PubChem, National Center for Advancing Translational Sciences (NCATS)
Shown are actives, neighbours in structure and some others; about 13% of the full set was active somewhere.
HCV inhibitor – blocks hepatitis C virus. Huh7.5.1 HCVcc-Cre infection, luciferase reporter, 44 h. Potency, µM (top dose mostly 41.8 µM), without a hit: at the highest dose activity change, negative = inhibition, actives largely listed as inhibitors. hit rate 3.4% among 340,000. AID 651820; active means well fitted inhibition curve with a large enough effect; inconclusive means small, poorly fitted or top-dose-only effect, or another doubt; inactive means no such curve, though single readings can be large or run the other way; further: potency means the concentration at half of the fitted maximal effect; on the % scale 0 is the no-effect control and ±100 the full control effect
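After 44 h co-culture of compound, cells and HCVcc-Cre (~0.5 moi), substrate is added for 15 min at room temperature and luciferase measured over 15 sec. Cells were seeded at 1,000/well and pre-cultured 4 h.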
FMDV antiviral – antivirals against foot and mouth disease virus. FMDV antiviral cell-based qHTS. Potency, µM (top dose mostly 57.9 µM), for inactives: top-dose activity change, negative = inhibition, most hits filed as inhibitors. hit rate 1.2% among 410,000; calls by dose curve; tested in HEK293T cells; further: read-out not given here; potency means the concentration at half of the fitted maximal effect; on the % scale 0 is the no-effect control and ±100 the full control effect; nearly all actives have a fitted effect of over 45% in size
Shiga toxin inh – blocks Shiga toxin action in Vero cells | Vero cells, Shiga toxin protein synthesis inhibition reporter | inhibition, % at 38.7 µM | hit rate 9.2% among 290,000 | AID 2315; in the data active means inhibition mostly above about 28%, no sharp cut-off; inactive means mostly below about 43%; further: 0% is about no effect
MARV entry inh – inhibitors of Marburg virus binding or cell entry. Marburg virus pseudotyped entry inhibition, cell reporter. Potency, µM (highest dose often 37.8 µM), without a hit: at the top dose activity change, negative = inhibition, actives largely listed as inhibitors. hit rate 1.8% among 300,000; calls by dose curve; tested in HEK293 cells; further: potency means the concentration at half of the fitted maximal effect; on the % scale 0 is the no-effect control and ±100 the full control effect
Lassa entry inh – inhibitors of Lassa virus binding or cell entry. hit rate 1.2% among 300,000. Potency, µM (highest dose often 37.9 µM), for inactives: at the highest dose activity change, negative = inhibition, most hits filed as inhibitors. Lassa virus pseudotype entry inhibition, cell reporter. AID 540256; calls by dose curve; tested in HEK293 cells; further: potency means the concentration at half of the fitted maximal effect; on the % scale 0 is the no-effect control and ±100 the full control effect; nearly all actives have a fitted effect of over 50% in size
CHX counter – counter-screen for Shiga toxin inhibitors: cycloheximide protein synthesis inhibition. max response, %. cell reporter, cycloheximide protein synthesis inhibition counterscreen. hit rate 12% among 300,000; in the data active means max response mostly above about 13%, no sharp cut-off; inactive means mostly below about 14%; further: read at 38.3 µM for the half of the compounds with a filed dose; 0% is about no effect
* = called active by the depositor; ? = inconclusive; / = no result given; + = active, no number; [ ] = dose if it differs, or a comment.

SMILES | HCV inhibitor | FMDV antiviral | Shiga toxin inh | MARV entry inh | Lassa entry inh | CHX counter
COc1ccc(-c2noc(CN(C)CCC3CCCCO3)n2)cc1 (centres undefined) | -11% | -15% | 30 | 1%[46.1 µM] | 3% | -5
Cc1cc2c(cc1C)N(CC(=O)N1CCCC1)C(=O)CC(c1ccccc1)=N2 | 16% | 85% | 56* | -4% | ? | 33*
COc1ccc(/C=C(/NC(=O)c2ccccc2)c2nc3ccc(Cl)cc3[nH]2)cc1OC | ? | ? | 18 | ? | ? | -6
Oc1ccc(Nc2ccnc3cc(Cl)ccc23)cc1 | -2% | 24% | 52 | ? | -12%[46.1 µM] | 13
CC(C)COP(=O)(c1ccc(N(C)C)cc1)C(O)c1ccccc1F (centres undefined) | 3.5µM* | 22% | -14 | 8% | 6% | -5
Cc1ccsc1C(=O)OCc1nnc(-c2ccccc2)o1 | 0% | 42% | / | 1% | ? | /
Cc1ccc(C2/C(=C(\O)c3cnn(-c4ccccc4)c3C)C(=O)C(=O)N2CCN(C)C)o1 (centres undefined) | 5% | 60% | -9 | ? | 10% | -3
CCN(CC(=O)Nc1ccc(OC)c(OC)c1)CC(=O)Nc1ccccc1C(F)(F)F | -27% | -17% | 19 | -2%[46.1 µM] | -27%[46.1 µM] | -3
O=C(OCC(=O)N1CCc2ccccc2C1)c1cccnc1Cl | -14% | 84% | 114* | 10% | 27% | 36*
CCCc1cc2c(cc1NC(=O)c1ccc(C(C)(C)C)cc1)OCO2 | ? | 43% | 29* | ? | -6% | 22*
CCOc1cc(C2Nc3ccccc3C(=O)N2c2ccccc2)ccc1O (centres undefined) | 10% | 46% | 43 | ? | 4% | 19*
Cc1cc(C)nc(N(C#N)Cc2ccc(Br)cc2)n1 | -9% | -6% | -10 | 13% | -24% | 1
COC(=O)c1cccc(NC(=O)c2onc3c2CCCC3)c1 | 3% | 51% | + | 9.2µM* | ? | 99*
O=C1OC(N2CCN(C/C=C/c3ccccc3)CC2)c2ccccc21 (centres undefined) | -22% | -25% | -11 | 3% | 6% | 0
CCN1CCCC1CNC(=O)c1ccc(Sc2ccc(F)cc2)c([N+](=O)[O-])c1 (centres undefined) | 6.3µM* | -8% | -6 | 6.3µM* | / | -1
Cc1ccc([C@H]2/C(=C(\O)c3cnn(-c4ccccc4)c3C)C(=O)C(=O)N2CCN2CCOCC2)o1 | / | / | / | 10% | / | /
CCOC(=O)c1[nH]c2ccccc2c1NC(=S)Nc1cccc(C)c1 | 0%[8.37 µM] | 25% | 27 | 3% | ? | 32*
CNC(=S)Nc1cccc([N+](=O)[O-])c1 | 6% | -8% | -3 | -2%[46.1 µM] | 6% | -1
c1ccc(-n2cnc3ccccc32)nc1 | -23% | 9% | 13 | -9% | 14% | 11
COCCNC(=S)Nc1ccc2nsnc2c1 | 7% | 49% | -19 | 0% | 3% | 16*
COc1cccc(NC(=O)c2ccc(N3C(=O)C4CC=C(C)CC4C3=O)cc2)c1 (centres undefined) | ? | ? | 57 | / | / | 12
Oc1ccc(/C=C/c2nc(-c3ccccc3O)n(-c3ccccc3)n2)c(O)c1 | / | -1% | / | ? | -24%[46.1 µM] | /
Cc1nc(NC(=O)c2ccc(Cl)cc2)sc1Cc1ccc2c(c1)OCO2 | ? | -12% | 13 | ? | -17%[46.1 µM] | 8
O=C(c1cc(-c2ccc(Br)cc2)on1)N1CCOCC1 | -19% | 21% | 59* | ? | 2.5µM* | 21*
O=C(c1cc2c(s1)CCCC2)N1CCN(Cc2ccc3c(c2)OCO3)CC1 | -22% | ? | -8 | ? | -17% | 4
SMILES | HCV inhibitor | FMDV antiviral | Shiga toxin inh | MARV entry inh | Lassa entry inh | CHX counter
Cc1cc(N2CCOCC2)nc2ccc(NC(=S)N3CCCCC3C)cc12 (centres undefined) | ? | 30% | 19 | 2.8µM* | ? | 31*
Cc1nc2cc(-c3ccccc3)ccc2o1 | 3% | 45% | 86* | ? | 0% | 32*
Cc1cc(C)c(OCCCCN(C)C)c(Br)c1 | ? | -1% | -7 | ? | 27% | -1
O=C1C2C3C=CC(CO)(O3)C2C(=O)N1c1ccc(-c2ccccc2)cc1 (centres undefined) | / | / | 46 | / | / | 23*
CC(=O)c1sc2nc(-c3ccco3)ccc2c1N | -3% | 0% | 76* | ? | 24%[46.1 µM] | 32*
COC(=O)c1ccc(-c2noc(CN(C)CCC3CCCCO3)n2)cc1 (centres undefined) | 11% | -15% | 31 | 8%[46.1 µM] | -23%[46.1 µM] | 16*
CC1CCc2c(sc3nc(CSc4nnnn4C)[nH]c(=O)c23)C1 (centres undefined) | -13% | 16% | 26 | -11%[46.1 µM] | 17% | 18*
COC(=O)c1ccc2c(c1)C(=O)N(C1CCCCC1)C2=O | -4% | -16% | 36 | 16% | 8% | 4
O=C(COC(=O)Cc1cccs1)Nc1ccccc1F | ? | 13% | 5 | 9% | 0% | 1
CCN(CC)c1ccc(/C=N/N2CCOCC2)cc1 | ? | 0% | 52* | ? | ? | 53*
Nc1c(C(=O)Nc2ccc(Br)cc2)sc2nc(-c3ccco3)ccc12 | ? | ? | 38* | -16% | ? | 29*
COc1ccc(OC)c(Nc2cc(C(=O)NCCCN3CCOCC3)c3ccccc3n2)c1 | ? | -19% | -10 | ? | ? | -1
O=C(Nc1ccccc1C(=O)OCC(=O)N1CCc2ccccc2C1)c1ccco1 | 8% | 3% | 73* | 22% | 17% | 42*
CCN(CC)c1ccc(C(=O)NNC(=O)CCl)cc1 | ? | 4% | 51 | -21%[46.1 µM] | ? | 31*
CCCCN(CCCC)CCNC(=O)CN1C(=O)CSc2ccc(S(=O)(=O)N3CCOCC3)cc21 | 11% | 0% | -2 | / | ? | -3
COc1cccc2cc(C(=O)Oc3ccc(NC(C)=O)cc3)c(=O)oc12 | 17% | 2% | -5 | 2% | -24% | -6
Cc1ccc(/C=C/C(=O)NC2CCS(=O)(=O)C2)cc1 (centres undefined) | 26% | 21% | 14 | / | / | 20*
COC(=O)c1c(C)oc2ccc(N(C(=O)c3ccncc3)S(=O)(=O)c3ccc(C)cc3C)cc12 | 1.6µM* | ? | -15 | 5.6µM* | ? | 7
COCCn1c(C)cc(/C=C2\NC(=S)N(C)C2=O)c1C | -14% | 0% | 47* | -34% | 29% | 17*
COc1ccc(CCN2CC(C(=O)NCCCc3ccncc3)CCC2=O)cc1 (centres undefined) | / | 0% | / | / | / | /
O=C(Nc1cccc(-c2cnc3ccccc3n2)c1)c1ccncc1 | ? | -21% | 36 | -17%[46.1 µM] | 2% | 23*
Cc1nc(Cl)sc1C(=O)Nc1cccc(Cl)c1 | -5% | 1% | / | / | / | 31*
CC(C)COC(=O)c1ccccc1C(=O)OCC(C)C | -16% | 0% | 29 | / | / | -10
O=C(NCCc1ccccc1)c1ccc2c(c1)OCO2 | 7% | 7.9µM* | -3 | 1.3µM* | 1.1µM* | -1
COc1cccc(C(=O)CC(=O)C(=O)Nc2cc(OC)ccc2OC)c1 | 1% | -12% | -2 | -5%[46.1 µM] | ? | -3
